From PubChem BioAssay (NCI)
This is part of a sample that, as a whole, favours compounds with a hit. Of some 83,000 tested, about 20% had one in any assay.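 Percent growth is the endpoint: 0 to 100 indicates growth inhibition (40 means 60% inhibition), 0 means no net growth, and negative values indicate cell death.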 A number with no mark means an inactive call. Activity calls are given as the source filed them. The calls were made as follows: active = growth percent below 10; inactive = the rest.

Columns and labels:
Test in all cases: NCI-60 one-dose screen, 48 h (100 = growth as untreated, 0 = no growth, -100 = all killed)
Conditions in all cases: 10 µM unless noted
SK-MEL-2 melanoma = system: SK-MEL-2 melanoma
EKVX NSCLC = system: EKVX NSCLC
SN12C renal = system: SN12C renal
UO-31 renal = system: UO-31 renal
TK-10 renal = system: TK-10 renal
ACHN renal = system: ACHN renal
CAKI-1 renal = system: CAKI-1 renal
A498 renal = system: A498 renal
CCRF-CEM leukemia = system: CCRF-CEM leukemia
MOLT-4 leukemia = system: MOLT-4 leukemia

Structure (SMILES) | growth (SK-MEL-2 melanoma) | growth (EKVX NSCLC) | growth (SN12C renal) | growth (UO-31 renal) | growth (TK-10 renal) | growth (ACHN renal) | growth (CAKI-1 renal) | growth (A498 renal) | growth (CCRF-CEM leukemia) | growth (MOLT-4 leukemia)
COc1cc(/C=C/C(=O)N2CCN(C(=O)c3cc(OC)c(OC)c(OC)c3)CC2)ccc1OCCCN1C(=O)c2cccc3cccc(c23)C1=O | 49.3% | 114% | 93.7% | 42.1% | 97.5% | 80.7% | 72.9% | 62.2% | 27.1% | 49.6%
O=C(Cc1ccc(F)c(F)c1)Nc1cc(C2(C(F)(F)F)CC2)nn1Cc1ccccc1 | -32.9% (active) | 6.62% (active) | 6.15% (active) | -3.87% (active) | 3.48% (active) | -13.2% (active) | -18.4% (active) | -34% (active) | 20.1% | 8.42% (active)
O=C1Nc2ccccc2/C1=C/c1cn(C(=O)c2ccc(Cl)cc2)c2ccccc12 | 120% | 59% | 95.4% | 74.7% | 130% | 103% | 59.1% | 116% | 104% | 109%
Cc1ccc(NS(=O)(=O)c2ccc3c(c2)C(=O)CC(c2ccc(C(=O)C(C)C)cc2)N3)cc1C (stereo not given) | 64.2% | 22.7% | 76.4% | 51.7% | 77.9% | 55.1% | 55.9% | 45.2% | 50.3% | 54.5%
Cc1cc(/C=C\c2ccc3ccccc3[n+]2C)c(O)c2ncccc12 | 35.9% | 18.7% | 3.73% (active) | 16.8% | 23.2% | 6.11% (active) | -0.345% (active) | 30.5% | 25.6% | 0.695% (active)
CN(C)CCCn1c(=O)c2ccccc2c2ccccc21 | 83.7% | 107% | 50.6% | 53.6% | 79.3% | 42.2% | 79.8% | 104% | 49.9% | 51.6%
CCN(CC)CCCC(C)Nc1c2ccc(Cl)cc2nc2ccc(O)cc12 (stereo not given) | 52.6% | 48.6% | 30.8% | 34.4% | 55% | 24.2% | 70.9% | 90.7% | 48.3% | 7.11% (active)
O=c1c2cc(F)ccc2sc2c(Nc3cccnc3)nc3ccccc3c12 | 109% | 83.2% | 93.4% | 79.7% | 96.3% | 73.5% | 69.1% | 79.5% | 28.2% | 4.56% (active)
C#Cc1cccc(NC(=O)c2ccc(NC(=O)CCl)cc2)c1 | 31.3% [8.25 µM] | 104% [8.25 µM] | -78.4% [8.25 µM] (active) | -99.2% [8.25 µM] (active) | -63.2% [8.25 µM] (active) | -98.2% [8.25 µM] (active) | 9.54% [8.25 µM] (active) | 65% [8.25 µM] | 12.1% [8.25 µM] | 14% [8.25 µM]
COc1ccc2c(c1)[nH]c(=O)c1c3cccnc3cn21 | 68.9% | 63.2% | 13.4% | 41% | 61.8% | 30.5% | -14.4% (active) | -3.48% (active) | 23.1% | 25.1%
O=C(CCCCCCSc1nc(-c2ccccc2)cc(-c2ccc(Cl)cc2)n1)NO | 81.3% | 44.5% | 20.7% | -2.31% (active) | 21.1% | 4.89% (active) | -7.71% (active) | 24.2% | 0.872% (active) | 1.04% (active)
COc1cc(C(=O)/C=C/c2c(-c3ccc(F)cc3)nc3sc(C)cn23)cc(OC)c1OC | 144% | 17.4% | 56.3% | 58% | 52.2% | 46.5% | 32.8% | -1.47% (active) | 14.8% | -38.8% (active)
Cc1c(C(=O)N[C@@H](Cc2ccccc2)C(=O)C(=O)NCCc2ccccc2)[nH]c2ccccc2c1=O | 111% | 97.1% | 83.4% | 103% | 118% | 101% | 95.9% | 86.5% | 104% | 86.8%
O=C1/C(=C\c2cccnc2)SC(=S)N1CCc1ccc(O)cc1 | 66.5% | 64.7% | 18.4% | 37.4% | 38.5% | 29.4% | 30.5% | 85.1% | 23.9% | 68.6%
COc1ccc(-c2nc(SCCC(C)C)nc(N/N=C\c3cccc([N+](=O)[O-])c3)c2C#N)cc1 | 80.4% | 40.9% | 35.5% | 7.32% (active) | 42.5% | 15.8% | 22.6% | 41.2% | 45.8% | 73.1%
Cc1cc(C(=O)c2ccccc2)c(C)c2c1[nH]c1ccc(Cl)cc12 | 52.1% | 42.8% | 22.1% | 25% | 93.7% | 24.8% | 24.7% | -11.8% (active) | 8.5% (active) | 15.9%
Cc1ccc(N2CCN(C(=S)c3cccs3)CC2)cc1 | 94.9% | 108% | 102% | 94.8% | 87.3% | 120% | 96.4% | 99.1% | 95.3% | 93.6%
O=C(Nc1ccc(Cl)cc1)Nc1ccc(Cl)c(C(F)(F)F)c1 | 3.63% (active) | -3.9% (active) | 6.93% (active) | 18.5% | 18.1% | 0.165% (active) | 8.5% (active) | -7.36% (active) | -27.6% (active) | -9.08% (active)
CC(=O)O[C@]1(C(C)=O)CCC2C3C[C@H](C)C4=CC(=O)CC[C@]4(C)C3CC[C@@]21C (stereo not given in full) | 98.1% | 72.6% | 63.1% | 65.6% | 106% | 96.6% | 73.8% | 103% | 81.8% | 81.7%
CCOC(=O)c1csc(NC(=O)COc2cccc(/C=C3\Oc4cc(OC)ccc4C3=O)c2)n1 | 83.5% | 98.6% | 109% | -38.8% (active) | 125% | 95.5% | 92.3% | 108% | 62.3% | 65.1%
Nc1ccc2c(c1)c(N)nn2C(=O)Nc1ccc(Cc2ccccc2)cc1 | 73.7% | 82.3% | 61.1% | 39.3% | 88.3% | 48.9% | 38.9% | 103% | 55.5% | 27.8%
